This is a sample that favours compounds with a hit; in the whole collection about 2.4% have one here.
POLK inh: DNA polymerase kappa (human) inhibition | Potency, µM (doses to about 107 µM), for the others: top-dose activity, negative = inhibition, usual class: inhibitors | purified Pol kappa, fluorescent DNA synthesis assay, 10 min | Q9UBT6 | actives 0.53% (n = 400,000); also: % is scaled to controls: 0 for no effect and ±100 for the full control effect
Target sequence (Q9UBT6 whole entry, looked up): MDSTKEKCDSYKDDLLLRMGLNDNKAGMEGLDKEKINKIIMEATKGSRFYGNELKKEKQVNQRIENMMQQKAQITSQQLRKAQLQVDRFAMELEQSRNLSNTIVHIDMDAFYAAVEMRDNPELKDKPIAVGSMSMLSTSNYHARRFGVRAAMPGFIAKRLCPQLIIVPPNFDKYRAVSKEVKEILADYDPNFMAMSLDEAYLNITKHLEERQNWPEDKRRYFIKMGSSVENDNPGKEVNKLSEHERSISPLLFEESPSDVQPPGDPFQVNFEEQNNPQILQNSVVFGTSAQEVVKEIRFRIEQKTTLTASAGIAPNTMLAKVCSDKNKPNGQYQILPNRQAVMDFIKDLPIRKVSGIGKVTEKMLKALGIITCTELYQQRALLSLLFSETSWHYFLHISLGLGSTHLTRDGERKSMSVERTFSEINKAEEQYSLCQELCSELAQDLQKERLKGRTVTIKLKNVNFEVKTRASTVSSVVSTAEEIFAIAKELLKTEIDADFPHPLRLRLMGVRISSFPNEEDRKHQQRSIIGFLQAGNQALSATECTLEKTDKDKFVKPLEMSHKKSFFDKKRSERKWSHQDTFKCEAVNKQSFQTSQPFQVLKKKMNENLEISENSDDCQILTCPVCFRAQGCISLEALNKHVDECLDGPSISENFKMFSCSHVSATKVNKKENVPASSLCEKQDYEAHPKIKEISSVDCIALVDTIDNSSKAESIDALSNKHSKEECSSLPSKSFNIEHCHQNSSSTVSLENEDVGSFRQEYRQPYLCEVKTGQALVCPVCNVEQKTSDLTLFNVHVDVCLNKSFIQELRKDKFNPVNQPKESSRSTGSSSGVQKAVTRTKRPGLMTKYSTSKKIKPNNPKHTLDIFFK
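10 nM Pol kappa was preincubated with compounds for 15 min at room temperature. Reaction started with 50 nM (final) substrate. Fluorescence read kinetically at 0 and 10 min.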
WRN inhibitor: blocks human WRN helicase; WRN helicase unwinding, fluorescent forked duplex, kinetic; actives 0.46% (n = 360,000); Q14191; AID 651768; Potency, µM (highest dose often 114 µM), inactives show top-dose activity change, negative = inhibition, usual class: inhibitors; also: % is scaled to controls: 0 for no effect and ±100 for the full control effect; nearly all actives have a fitted effect of over 55% in size
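Kinetic fluorescence helicase assay: unwinding of a quenched forked DNA duplex (100 nM final) with 2 mM ATP final raises red fluorescence (525/598 nm). Compounds sat 15 min at room temperature with 20 nM WRN beforehand.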
POLB inh: inhibitors of human DNA polymerase beta; P06746; Pol beta primer extension/strand displacement, fluorescence kinetic; Potency, µM (doses to about 114 µM), without a hit: at the top dose activity change, negative = inhibition, usual class: inhibitors; actives 1.3% (n = 340,000); AID 485314; also: % is scaled to controls: 0 for no effect and ±100 for the full control effect
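Homogeneous kinetic assay of primer extension and strand displacement by 10 nM Pol beta, preincubated 15 min at room temperature with compound before 50 nM substrate (final) was added. Read at 0 and 10 min; four-parameter Hill fit.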
Pol iota inh: inhibitors of human DNA polymerase iota. Q9UNA4. Pol iota fluorescent replication assay, 10 min. Potency, µM (series often up to 115 µM), for inactives: top-dose activity, negative = inhibition, usual class: inhibitors. actives 1% (n = 390,000). AID 588590
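Pol iota at 10 nM preincubated 15 min with compounds at room temperature; reaction started with fluorescent substrate, 50 nM final. Fluorescence read kinetically at 0 and 10 min; buffer-only wells as negative control.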
Pol eta inh: inhibitors of human DNA polymerase eta; Q9Y253; recombinant Pol eta, fluorescent DNA replication assay; Potency, µM (doses to about 114 µM), inactives show top-dose activity change, negative = inhibition, actives largely listed as inhibitors; actives 1.2% (n = 390,000); AID 588591; also: % is scaled to controls: 0 for no effect and ±100 for the full control effect
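Pol eta at 10 nM preincubated with compounds 15 min at room temperature; reaction started with fluorescent substrate (50 nM final) and read kinetically at 0 and 10 min.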
FEN1 inh: inhibitors of human flap endonuclease 1; Potency, µM (highest dose often 114 µM), without a hit: top-dose activity change, negative = inhibition, hits mostly inhibitors; actives 0.35% (n = 390,000); P39748; Recombinant FEN1 flap cleavage, fluorescence, 15 min; AID 588795; also: % is scaled to controls: 0 for no effect and ±100 for the full control effect; nearly all actives have a fitted effect of over 65% in size
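Recombinant FEN1 (10 nM) was preincubated with pin-transferred compounds for 15 min at room temperature, then flap DNA substrate (50 nM final) was added. Plates were read at 0 and 15 min, and normalized concentration–response data were fitted to a four-parameter Hill equation.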
* = called active by the depositor; ? = inconclusive; / = no result shown; [ ] = another dose, or the depositor's remark. Calls follow the shape of the dose curve; as a rule, active = well fitted curve in the direction sought with a large enough effect; inconclusive = small, poorly fitted or top-dose-only effect, or another doubt; inactive = no such curve, though single readings can be large; an effect the other way counts as inactive or inconclusive. Potency is read from the fitted curve at half-maximal effect.

SMILES	POLK inh	WRN inhibitor	POLB inh	Pol iota inh	Pol eta inh	FEN1 inh
COc1ccc(NC(=O)COC(=O)c2cc3c(s2)CCC3)cc1	?	-22.3%	/	31.6µM*	44.7µM*	9.1%
Cc1cccc(C)c1NC(=O)CSc1nnc(-c2ccco2)c(-c2ccco2)n1	28.2µM*	35.5µM*	3.16µM*	?	3.55µM*	79.4µM*
CS(=O)(=O)NCCn1ccc2ccccc21	0.9%	9.6%	6.9%	44.4%	-6.4%	0.4%
O=C(CSc1nnc(-c2ccco2)n1CC1CCCO1)c1ccc(F)cc1 (centres undefined)	-10.1%	79.4µM*	26.2%	?	-2.1%	-4.9%
C/C(=N\Nc1ccc(C(=O)c2c(C)cc3ccccn23)cc1[N+](=O)[O-])c1ccc(O)cc1	-11.4%	9.5%	1.5%	3.0%	-1.4%	5.0%
CSc1nc(NCCN(C)C)c2sc3nc(-c4ccco4)c4c(c3c2n1)CCC4	-4.9%	-21.8%	/	?	?	?
COc1cc(/C=C(\C#N)C(=O)NCCc2ccccc2)cc(OC)c1O	-4.5%	-5.9%	20.7%	41.3%	-9.7%	8.6%
O=C1OC2(c3cc(I)c(O)c(I)c3Oc3c2cc(I)c(O)c3I)c2c(Cl)c(Cl)c(Cl)c(Cl)c21	7.52µM*	/	/	/	/	/
Cc1ccc(C)c(Nc2nn3c(=O)c4ccc(C(=O)NCCc5ccccc5)cc4nc3s2)c1	2.5%	/	35.4%	-9.9%	4.0%	6.5%
Cc1ccc(N(CC(O)COCc2ccco2)S(=O)(=O)c2ccc(C)cc2)cc1 (centres undefined)	89.1µM*	?	22.4µM*	?	50.1µM*	-18.9%
Cc1cc(-n2nnc3ccccc32)nc2ccccc12	-24.4%	3.7%	6.0%	89.1µM*	-4.5%	1.0%
CCN(CC)S(=O)(=O)c1cc(NC(=O)c2ccc3c(c2)NC(=O)C(C)S3)ccc1C (centres undefined)	-0.5%	-3.0%[11.6 µM]	/	-15.3%	56.2µM*	-1.1%
COc1cc(OC)c2c(-c3ccccc3)cc(=O)oc2c1C(CC(=O)N1CCCC1)c1ccc(N(C)C)cc1 (centres undefined)	-10.4%	/	/	-7.3%	/	-24.2%
O=C(CN1C(=O)NC2(CCCCC2)C1=O)Nc1ccccc1Cl	-1.0%	5.0%	3.9%	89.1µM*	-4.3%	2.0%
CCCCC1(C)NC(=S)N2N1C(=S)NC2(C)CCCC (centres undefined)	0.3%	56.2µM*	23.9%	?	-12.4%	5.7%
CN(CC(=O)NCc1ccccc1)S(=O)(=O)c1ccc2c(c1)CCC(=O)N2	-5.7%	-5.3%	13.5%	9.2%	1.5%	23.3%
O=C(O)/C(=C\c1cccc(O)c1)c1ccc(S(=O)(=O)N2CCCC2)s1	?	-4.2%[11.6 µM]	/	?	35.5µM*	-1.2%
Oc1[nH]c2ccccc2c1C=Nc1ccc2c(c1)OCO2	3.9%	-5.8%	-16.4%	31.3%	-12.3%	-18.4%
CC1(C)C(=O)Nc2ccccc2N1C(=O)CSc1ncccn1	?	-4.6%[11.6 µM]	?	44.7µM*	?	-15.2%
O=C(Cn1ncn2c(cc3ccccc32)c1=O)NCc1ccco1	3.0%[60.1 µM]	-35.9%[57.1 µM]	50.1µM*	?	89.1µM*	1.6%
O=C(Nc1ccccc1F)C1CCCN(S(=O)(=O)c2ccccc2)C1 (centres undefined)	-10.8%	79.4µM*	4.0%	88.4%	-18.3%	-9.0%
S=c1[nH]nc(-c2ccccc2)n1/N=C/C=C/c1ccco1	-17.3%	-1.0%	44.7µM*	52.0%	-18.9%	1.4%
Cc1ccc(C)c(/C(O)=C2/C(=O)C(=O)N(CCN3CCOCC3)C2c2ccco2)c1 (centres undefined)	?	-31.7%	7.08µM*	?	22.4µM*	-18.9%
CC(=O)c1cccc(NC(=O)CSc2ccc(-c3sc(C)nc3C)nn2)c1	-10.3%	-9.4%	79.4µM*	-21.4%	-4.3%	-9.3%
COCCN(C(=O)COC(=O)c1ccc2c(c1)OCO2)c1c(N)n(Cc2ccccc2)c(=O)[nH]c1=O	/	2.8%	/	/	-16.3%	/
SMILES	POLK inh	WRN inhibitor	POLB inh	Pol iota inh	Pol eta inh	FEN1 inh
COc1ccc([C@H]2N[C@]3(CCCN(Cc4ccc(Br)cc4)C3=O)[C@H]3C(=O)N(Cc4ccccc4)C(=O)[C@@H]23)cc1	/	-7.1%	/	/	-11.5%	/
O=C1c2cccc3cccc(c23)C(=O)N1CCN1CCN(C(=S)Nc2ccc(F)cc2)CC1	/	/	5.0%	/	/	/
O=C(CCNC(=O)c1ccccc1)NCCCc1ccccc1	-2.5%	-7.5%	/	12.8%	-4.3%	-4.4%
O=C(COC(=O)c1cc(Cl)cc(Cl)c1)NCc1ccco1	?	-3.1%[11.6 µM]	/	?	56.2µM*	-12.0%
O=C(Nc1cccc(Cl)c1)Nc1nnc(-c2ccncc2)s1	-9.6%	-11.4%	39.8µM*	?	?	-7.0%
O=C(CSCc1ccc(Cl)cc1)N/N=C/c1ccc(OCC(=O)Nc2ccccc2)cc1	0.1%	-12.2%	79.4µM*	?	-16.4%	14.6%
CC(=O)NC(=S)Nc1ccccc1N1CCN(C(=O)c2ccccc2)CC1	-3.8%	-11.5%	0.2%	-2.2%	-13.3%	14.6%
CCS(=O)(=O)N1Cc2ccccc2CC1C(=O)Nc1ncc(C)s1 (centres undefined)	-0.4%	-4.0%	-3.0%	16.9%	-11.1%	15.6%
CCOCCCNC(=O)Cc1ccc(-n2c(CC)nc3cccnc32)cc1	-2.0%	1.7%	21.7%	25.3%	-18.5%	-1.6%
Cc1nc(-c2ccc(O)c(O)c2)cs1	-4.1%	-16.1%	?	6.3%	-20.6%	-1.3%
CCOC(=O)C(Cc1ccnc2ccccc12)=NO	-19.2%	-1.2%	/	44.7%	-17.7%	0.9%
Cn1c(=O)c2[nH]c(CN3CCCCC3)nc2n(C)c1=O	-11.3%	-4.8%	/	45.8%	-12.4%	14.2%
Cc1ccc([N+](=O)[O-])cc1S(=O)(=O)Nc1cccc(-c2ccc(N3CCCC3)nn2)c1	-17.6%	-21.9%	/	25.0%	?	0.1%
O=C(O)c1ccc(N2C(=O)/C(=C/C=C/c3ccccc3)SC2=S)cc1	-3.2%[60.1 µM]	-7.3%[57.1 µM]	?	?	50.1µM*	-7.0%
O=C(COC(=O)c1ccc(NS(=O)(=O)c2cccs2)cc1)Nc1nc2c(F)c(F)c(F)cc2s1	?	-34.6%	28.2µM*	39.8µM*	20µM*	-32.2%
Cn1cnc([N+](=O)[O-])c1SCC(O)CN1CCCCC1 (centres undefined)	5.0%	5.7%	-15.5%	-11.5%	-0.6%	-3.7%
